# Data from PubChem BioAssay (EPA / NIEHS).
# Active and inactive are the calls of the source. How the source made its calls: active means hit-call score of the fitted dose curve at least 0.9, where 1 is the maximum; inactive means score below 0.9.
# Read-out: growth arrest and DNA damage 45 (GADD45A), GADD45A (gene 1647)
# Assay: LTEA_HepaRG_GADD45A: Life Technologies and Expression Analysis (LTEA) Assay for growth arrest and DNA damage 45 (GADD45A) using HepaRG (AID 2283458)
# Details: mRNA level, 48 h; actives raise or lower the signal
# How it was run: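 Cells plated and cultured 48 h, switched to serum-free induction medium, then dosed for 48 h (100 uM top, half-log dilutions, 0.5% DMSO). RNA was isolated and transcript measured by Fluidigm qRT-PCR.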
row,SMILES,outcome
1,Clc1nc(Cl)c(Cl)c(Cl)c1Cl,inactive
2,COC(=O)c1c(Cl)c(Cl)c(C(=O)OC)c(Cl)c1Cl,inactive
3,CCn1nc(Cc2ccccc2)cc1C1CCN(C[C@H]2C[C@H](N(C)[C@@H](C(=O)O)C(C)C)C[C@@H]2c2cccc(F)c2)CC1,inactive
4,CCC(C)(C)C(=O)O[C@H]1C[C@@H](C)C=C2C=C[C@H](C)[C@H](CC[C@@H]3C[C@@H](O)CC(=O)O3)[C@H]21,inactive
5,CCCC(=O)OCC,inactive
6,CC(C)CCCCCCOC(=O)c1ccc(C(=O)OCCCCCCC(C)C)c(C(=O)OCCCCCCC(C)C)c1,inactive
7,C[C@](N)(Cc1ccc(O)c(O)c1)C(=O)O,inactive
8,COc1ccc(-n2nc(C(F)F)cc2-c2ccc(S(C)=O)cc2)cc1 (configuration not stated),inactive
9,CCOCCO,inactive
10,O=C(NS(=O)(=O)/C=C/c1ccccc1)c1ccc(F)cc1Cl,inactive
11,CCCCCCCCCCCCCCCO,inactive
12,CCOC(=O)COc1ccc2c(c1)CC(NCC(O)c1cccc(Cl)c1)CC2 (configuration not stated),inactive
13,CCCCCCCCO,inactive
14,CC(C)c1cccc(C(C)C)c1N1C(=O)c2ccc(O)cc2C1=O,inactive
15,CNCc1ccc(NC(=O)c2c[nH]c3c2C(=O)CCC3)cc1,inactive
16,CN(C)c1ccc(N=NS(=O)(=O)O)cc1,inactive
17,O=C(O)CCN(C1(C(=O)NO)CCCC1)S(=O)(=O)c1ccc(Oc2ccc(F)cc2)cc1,inactive

# Read-out: Forkhead box O3 (FOXO3), FOXO3 (gene 2309)
# Assay: LTEA_HepaRG_FOXO3: Life Technologies and Expression Analysis (LTEA) Assay for Forkhead box O3 (FOXO3) using HepaRG (AID 2283459)
# Details: mRNA level, 48 h; actives raise or lower the signal
# How it was run: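 Differentiated human HepaRG cells in serum-free induction medium were exposed in duplicate for 48 h to eight half-log concentrations up to 100 uM in 0.5% DMSO. FOXO3 mRNA was quantified by qRT-PCR, normalized to ACTB, GAPDH and POLR2A, with bidirectional fitting versus DMSO.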
SMILES,outcome,AC50
CC(=O)OCCC(C)C,inactive,
O=C(CCCCCCCCc1cccnc1)N1CCC(C=C(c2ccccc2)c2ccccc2)CC1,inactive,
C1=CCCC=CCCC=CCC1,inactive,
O=c1[nH]c2ccc(S(=O)CCN3CCC(Cc4ccc(F)cc4)CC3)cc2o1 (configuration not stated),inactive,
Cn1c(=O)c2c(ncn2C)n(C)c1=O,inactive,
O=C1OC(=O)C2C3C=CC(C3)C12 (configuration not stated),inactive,
CC(C)=CCCC(C)CCO (configuration not stated),inactive,
Cn1c(=O)cc(Oc2ccc(F)cc2F)c2cnc(NCC(C)(C)O)nc21,inactive,
Clc1nc(Cl)c(Cl)c(Cl)c1Cl,inactive,
CCC(C)(C)C(=O)O[C@H]1C[C@@H](C)C=C2C=C[C@H](C)[C@H](CC[C@@H]3C[C@@H](O)CC(=O)O3)[C@H]21,inactive,
CC(C)CCCCCCOC(=O)c1ccc(C(=O)OCCCCCCC(C)C)c(C(=O)OCCCCCCC(C)C)c1,inactive,
C[C@](N)(Cc1ccc(O)c(O)c1)C(=O)O,inactive,
COc1ccc(-n2nc(C(F)F)cc2-c2ccc(S(C)=O)cc2)cc1 (configuration not stated),inactive,
CCOCCO,inactive,
O=C(NS(=O)(=O)/C=C/c1ccccc1)c1ccc(F)cc1Cl,inactive,
CCCCCCCCCCCCCCCO,inactive,
CCOC(=O)COc1ccc2c(c1)CC(NCC(O)c1cccc(Cl)c1)CC2 (configuration not stated),inactive,
CCCCCCCCO,inactive,
CC(C)c1cccc(C(C)C)c1N1C(=O)c2ccc(O)cc2C1=O,,80.4 µM (active)
CNCc1ccc(NC(=O)c2c[nH]c3c2C(=O)CCC3)cc1,inactive,
O=C(O)CCN(C1(C(=O)NO)CCCC1)S(=O)(=O)c1ccc(Oc2ccc(F)cc2)cc1,inactive,

# Read-out: ABC Transporter (ABCB1), ABCB1 (gene 5243)
# Assay: LTEA_HepaRG_ABCB1: Life Technologies and Expression Analysis (LTEA) Assay for ABC Transporter (ABCB1) using HepaRG (AID 2283460)
# Details: mRNA level, 48 h; actives raise or lower the signal
# How it was run: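 Differentiated human HepaRG cells, plated 48 h then switched to serum-free induction medium, were exposed in duplicate to eight half-log concentrations up to 100 uM in 0.5% DMSO for 48 h. ABCB1 mRNA was measured by TaqMan qRT-PCR, normalized to ACTB/GAPDH/POLR2A.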
SMILES,outcome,AC50
CC1(C)C(=O)N(Br)C(=O)N1Br,inactive,
CC(=O)OCCC(C)C,inactive,
CC(=O)c1ccc2c(c1)[C@H](NC(=O)c1ccc(F)cc1)[C@@H](O)C(C)(C)O2,inactive,
O=C(CCCCCCCCc1cccnc1)N1CCC(C=C(c2ccccc2)c2ccccc2)CC1,,30.7 µM (active)
Cn1cnc([N+](=O)[O-])c1Sc1ncnc2nc[nH]c12,inactive,
C1=CCCC=CCCC=CCC1,inactive,
O=c1[nH]c2ccc(S(=O)CCN3CCC(Cc4ccc(F)cc4)CC3)cc2o1 (configuration not stated),inactive,
Cn1c(=O)c2c(ncn2C)n(C)c1=O,inactive,
O=C1OC(=O)C2C3C=CC(C3)C12 (configuration not stated),inactive,
CC(C)=CCCC(C)CCO (configuration not stated),inactive,
Cn1c(=O)cc(Oc2ccc(F)cc2F)c2cnc(NCC(C)(C)O)nc21,inactive,
CC(C)CC(C)(O)C#CC(C)(O)CC(C)C (configuration not stated),,16.7 µM (active)
Clc1nc(Cl)c(Cl)c(Cl)c1Cl,inactive,
COC(=O)c1c(Cl)c(Cl)c(C(=O)OC)c(Cl)c1Cl,inactive,
CCn1nc(Cc2ccccc2)cc1C1CCN(C[C@H]2C[C@H](N(C)[C@@H](C(=O)O)C(C)C)C[C@@H]2c2cccc(F)c2)CC1,inactive,
CCC(C)(C)C(=O)O[C@H]1C[C@@H](C)C=C2C=C[C@H](C)[C@H](CC[C@@H]3C[C@@H](O)CC(=O)O3)[C@H]21,,31.7 µM (active)
CCCC(=O)OCC,inactive,
CC(C)CCCCCCOC(=O)c1ccc(C(=O)OCCCCCCC(C)C)c(C(=O)OCCCCCCC(C)C)c1,inactive,
C[C@](N)(Cc1ccc(O)c(O)c1)C(=O)O,inactive,
COc1ccc(-n2nc(C(F)F)cc2-c2ccc(S(C)=O)cc2)cc1 (configuration not stated),inactive,
CCOCCO,inactive,
O=C(NS(=O)(=O)/C=C/c1ccccc1)c1ccc(F)cc1Cl,,10.8 µM (active)
CCCCCCCCCCCCCCCO,inactive,
CCOC(=O)COc1ccc2c(c1)CC(NCC(O)c1cccc(Cl)c1)CC2 (configuration not stated),inactive,
CCCCCCCCO,inactive,
CC(C)c1cccc(C(C)C)c1N1C(=O)c2ccc(O)cc2C1=O,,23.9 µM (active)
CNCc1ccc(NC(=O)c2c[nH]c3c2C(=O)CCC3)cc1,inactive,
CN(C)c1ccc(N=NS(=O)(=O)O)cc1,inactive,
O=C(O)CCN(C1(C(=O)NO)CCCC1)S(=O)(=O)c1ccc(Oc2ccc(F)cc2)cc1,inactive,
